Measured potencies and affinities stand elsewhere. Active and inactive are the calls of the source.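 Rule for the calls: active = signal-lowering compounds whose fitted half-maximal concentration is at or below twice the top tested dose in every run; inconclusive = runs disagree, flat 30 to 70% inhibition, or poor curve fit; inactive = the rest.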
biological target: Protein S100-A4 (Homo sapiens) (UniProt P26447); experiment: S100A4-myosin IIA binding inhibitor potency, dose response, biochemical, fluorescence polarization, cherry-picked hits (AID 687001); settings: FP, S100A4/TAMRA-myosin IIA peptide binding; series mostly up to 11 µM
Sequence (P26447 whole entry, looked up): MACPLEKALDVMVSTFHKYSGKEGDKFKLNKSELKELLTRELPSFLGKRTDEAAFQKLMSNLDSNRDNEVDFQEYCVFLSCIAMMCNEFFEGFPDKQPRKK

outcome, inactive:
CC(OC(=O)C1=COCCO1)C(=O)Nc1ncc(Cl)cc1Cl (stereo unspecified), CCCN1C[C@H](C)[C@H](OC)CN(C)C(=O)c2cc(NC(=O)NC3CCCCC3)ccc2OC[C@@H]1C, CCCNC(=O)N1CC[C@@H]2[C@@H](CO)N(C)c3ccc(-c4ccc(F)cc4)cc3[C@@H]21, CCOC(=O)C1(C)CCN1C(=O)c1csnn1 (stereo unspecified), O=C1CC(c2ccccc2)NN1 (stereo unspecified), O=C(C[C@@H]1C=C[C@@H](NS(=O)(=O)c2cccc(F)c2)[C@@H](CO)O1)NCc1ccc2c(c1)OCO2, C[C@H](CO)N1C[C@H](C)[C@H](CN(C)C)Oc2ccc(NS(=O)(=O)c3ccccc3)cc2CC1=O, COc1cc(OC)cc(C(=O)N2CCCc3ccccc32)c1, O=C(CSc1nc2cc(Cl)ccc2s1)c1ccco1, CCOC(=O)[C@]12CCC=C1N(Cc1ccc3c(c1)OCO3)C(=O)[C@H](CC(=O)NCc1cccc(C(F)(F)F)c1)C2, Cc1ccc(NC(=S)N(C)C)cc1C, O=C(Cc1ccc(Br)cc1)N/N=C/c1cccnc1, CCCCn1c(N)c(N(CC(C)C)C(=O)COc2cc(C)ccc2Cl)c(=O)[nH]c1=O, CC(C)NC(=O)N(C)C[C@H]1Oc2ccc(NC(=O)CCCN(C)C)cc2C(=O)N([C@H](C)CO)C[C@H]1C, COC(=O)c1cccc(NC(=O)c2ccc3c(c2)C(=O)N(Cc2cccnc2)C3=O)c1, CCOc1cc(/C=N/NC(=O)c2ccc(N(C)S(=O)(=O)c3ccccc3)cc2)ccc1OC, Cc1cccc(Nc2c3c(nc4ccccc24)CCC3)c1, Cc1ccc2c(nc3s/c(=C\c4ccc(-c5ccccc5C(=O)O)o4)c(=O)n32)c1C, Nc1cnccc1C(=O)O, C[C@H]1CN([C@@H](C)CO)C(=O)c2cc(NC(=O)CCC(F)(F)F)ccc2O[C@@H]1CN(C)S(=O)(=O)c1cn(C)cn1, O=C(NCCCc1ccccc1)c1cccc(NC(=O)C2CCC2)c1, CN(CCC#N)C(=O)COC(=O)[C@H](Cc1ccccc1)N1C(=O)c2ccccc2C1=O, COc1ccc(Cl)cc1S(=O)(=O)n1ccnc1, O=C(C[C@H]1C=C[C@H](NC(=O)CCN2CCCCC2)[C@H](CO)O1)Nc1nccs1, Cc1ccc(C2CC(=O)NC(SCCC(C)C)=C2C#N)cc1 (stereo unspecified), Cc1ccc(S(=O)(=O)Nc2ccc3c(c2)C(=O)N([C@@H](C)CO)C[C@@H](C)[C@@H](CN(C)S(=O)(=O)c2cn(C)cn2)OCCCC[C@@H](C)O3)cc1

Reference: PubChem BioAssay AID687001 (Broad Institute, 2013)
